Sampled rows, rich in hits. Any-hit rate of the full collection: about 1.6%.
eIF4E-4G inh: inhibitors of eIF4E and eIF4G interaction in translation initiation | TR-FRET eIF4E-eIF4GI(517-606) binding, 2 h | 0.37% of 220,000 active | AID 782 | inhibition, % at 21.7 µM;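 active = inhibition above about 30%, limit read from the data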
PABP polyA inh: blocks human PABP binding to poly(A) RNA | P11940 | fluorescence polarization | inhibition, % at 35 µM | 1% of 290,000 active;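 also: calls also rest on retests at 20 µM and on dose response follow-up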
PABP1 MLLE inh: blocks PAM2 peptide binding to the PABP1 MLLE domain | GST-MLLE / FITC-PAM2 fluorescence polarization | inhibition, % at 20 µM | 0.36% of 360,000 active; in the data active = inhibition above about 35%, passing the limit was not always enough
PERK inhibitor: human PERK inhibition, primary cell-based screen | Q9NZJ5 | CHO PERK-DD fusion, SEAP luminescence translation reporter | inhibition, % at 5.6 µM | 0.17% of 220,000 active | AID 1416;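 active = inhibition above the mean inhibition of all tested compounds plus 3 SD, set separately per screening campaign, cut at about 2.9% in these data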;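 also: PERK kinase domain activated by AP20187 dimerizer at 100 nM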
eIF4H FP inh: inhibitors of RNA binding by human eIF4H; Q15056; eIF4H fluorescence polarization binding assay; inhibition, % at 35 µM; 0.94% of 290,000 active; AID 2012;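 also: calls also rest on retests at 20 µM and on dose response follow-up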
Of the large screens only hits and unclear results are named; the others gave an inactive call; [ ] = another dose, or the depositor's remark. Unless noted, no rule for the calls is given here.

Cc1cccc(Nc2n[nH]c(=S)s2)c1C	eIF4E-4G inh 58
C=C(C)CCOC(=O)C(CC(=O)O)NCc1ccco1 (stereo not drawn)	PABP polyA inh 24, eIF4H FP inh inconclusive
COc1cc([N+](=O)[O-])cc2sc(NC(=O)C(C)(C)C)nc12	PERK inhibitor 3.5
O=C(N/C(=C/c1ccco1)C(=O)N1CCCCCC1)c1ccccc1	none (no result: eIF4E-4G inh, PERK inhibitor)
CCOC(=O)CN1C(=O)S/C(=C\c2ccc(-c3ccc(C(=O)O)c(Cl)c3)o2)C1=O	PABP polyA inh 26, eIF4H FP inh 52 (no result: eIF4E-4G inh, PERK inhibitor)
CCC1=NN2C(=N)/C(=C/c3c(C)nn(-c4ccccc4)c3Cl)C(=O)N=C2S1	PABP polyA inh 11, eIF4H FP inh 74
CSc1nc2ccc(NC(=O)NC(=O)c3c(F)cccc3F)cc2s1	none
CCN(CC)S(=O)(=O)c1cccc(NC(=O)COC(=O)c2n[nH]c(=O)c3ccccc23)c1	PABP polyA inh 68.0
Cc1ccc(-c2cc(C(=O)N/N=C/c3ccco3)n[nH]2)s1	PABP polyA inh active, eIF4H FP inh 94
O=S(=O)(c1ccc(=S)[nH]c1)N1CCCCCC1	none (no result: eIF4E-4G inh, PABP polyA inh, PERK inhibitor, eIF4H FP inh)
NS(=O)(=O)c1ccc(CCNC(=O)C2Cc3ccccc3CN2C(=O)c2ccco2)cc1 (stereo not drawn)	none
O=C(Nc1cccc2ccccc12)N1CC=CCC1	PABP polyA inh 95, eIF4H FP inh 81
Cc1ccc2cc(/C=N/Nc3nc4ccccc4[nH]3)c(Cl)nc2c1	PERK inhibitor 3.4
Cn1c(=O)oc2cc(S(=O)(=O)N3CCC4(CC3)OCCO4)ccc21	PABP polyA inh 101, eIF4H FP inh 95
COc1cc([N+](=O)[O-])ccc1-c1ccc(/C=N/NC(=O)OC(C)(C)C)o1	none
CN(C(=O)COC(=O)c1cn(-c2ccccc2)nc1-c1ccccc1)C1CCS(=O)(=O)C1 (stereo not drawn)	PABP polyA inh inconclusive, eIF4H FP inh active
NC1=Nc2cccc3cccc1c23	PABP polyA inh 0.8
COc1ccc(S(=O)(=O)NCCc2nnc3ccc(SCC(=O)Nc4cc(C)on4)nn23)cc1	none
O=C(C[C@H]1C(=O)N(Cc2ccccc2)C[C@@H]1c1ccc(Br)cc1)Nc1ccc(Br)cc1	none (no result: eIF4E-4G inh, PABP polyA inh, PERK inhibitor, eIF4H FP inh)
Cc1ccc(C)n1-c1nccc(-c2ccco2)n1	PABP polyA inh 8.2, eIF4H FP inh 54.3
CCSC1=C(C#N)C2(CCCCC2)C2=C(CC(C)(C)CC2=O)N1	none
Cc1ccc(/C=N/Nc2ncnc3nc[nH]c23)cc1	none
O=C(NS(=O)(=O)Oc1ccc(F)cc1F)OC[C@@H]1CCCN2CCCCC12 (stereo partly drawn)	none (no result: eIF4E-4G inh, PERK inhibitor)
COc1cc(OC)cc(C(=O)N[C@H](C(=O)Nc2ccc(S(=O)(=O)N(C)C)cc2)C(C)C)c1	none
O=C(NNC(=O)C1CCCN(c2ncccn2)C1)c1ccncc1 (stereo not drawn)	none
COc1ccc(NC(=O)CN2C(=O)S/C(=C/c3cccn3-c3ccc(C(=O)O)cc3)C2=O)cc1	PABP polyA inh 80, eIF4H FP inh 87 (no result: eIF4E-4G inh, PERK inhibitor)
C/C(=N/NC(=O)CNc1ccc(C)cc1)c1ccc(Cl)cc1	none
CC(COc1ccccc1)N(CCCl)Cc1ccccc1 (stereo not drawn)	PABP polyA inh 50, eIF4H FP inh active
Cc1cc(NS(=O)(=O)c2ccc(NC(=S)NC(=O)c3ccc(Br)cc3)cc2)no1	PABP1 MLLE inh 42.0
Cc1ccc(C)c(NC(=O)c2ccc3ccccc3n2)c1	none
Cc1ccc(OCC(=O)N2CCN(C(=O)c3cccs3)CC2)cc1	PABP polyA inh 67.2, eIF4H FP inh active
COc1ccc(C(=S)Nc2ccc(C)cc2)cc1	PABP1 MLLE inh 40
O=c1[nH]c(/C=C\c2ccc(O)c(O)c2)nc(O)c1[N+](=O)[O-]	PABP polyA inh 41, eIF4H FP inh 50 (no result: eIF4E-4G inh, PERK inhibitor)
CCCCN(CC)C(=O)c1cc2c(=O)n3cccc(C)c3nc2s1	none (no result: eIF4E-4G inh, PERK inhibitor)
O=S(=O)(c1cccc2nsnc12)N1CCOCC1	none
C=CCn1c(SCC(=O)Nc2ccc(F)cc2F)nnc1-c1cnccn1	none (no result: eIF4E-4G inh, PERK inhibitor)
O=CN/C=C/c1cc(O)ccc1O	PABP polyA inh 91, eIF4H FP inh 94
Cc1onc(-c2ccccc2)c1C(=O)NC(=S)NNC(=O)c1cccnc1	none
COC(=O)c1sc(=S)n(-c2cc(F)ccc2F)c1N	PABP1 MLLE inh 40
O=C(NCc1cccnc1)c1ccc(NS(=O)(=O)c2ccccc2)cc1	none (no result: eIF4E-4G inh, PERK inhibitor)
COCCN(C(=O)CSc1nn(-c2ccc(F)cc2)c(=S)s1)c1c(N)n(CC(C)C)c(=O)[nH]c1=O	none (no result: eIF4E-4G inh, PABP polyA inh, PERK inhibitor, eIF4H FP inh)
C=CCSc1nc(O)c(C2OC(=O)c3c2ccc(OC)c3OC)c(=O)n1-c1ccccc1 (stereo not drawn)	none
CCCc1cc(=O)[nH]c(SCC(=O)NC(=O)OCC)n1	none
O=C(C=Cc1ccco1)c1ccco1	none (no result: eIF4E-4G inh, PABP polyA inh, PERK inhibitor, eIF4H FP inh)
CCOC(=O)NC(Nc1ccc(C)cn1)(C(F)(F)F)C(F)(F)F	none
Cc1cc2cc(CN(CCN3CCOCC3)C(=O)Nc3ccccc3F)c(=O)[nH]c2cc1C	none
COc1cccc(CN(C)CC(=O)NNC(=O)c2ccc(Cl)cc2)c1	PABP polyA inh inconclusive
CN1C(=O)CSC1=Nc1ccc(F)cc1	none (no result: eIF4E-4G inh, PERK inhibitor)
CC(C)(C)OC(=O)N[C@@H](Cc1ccccc1)C(=O)N1CCC(C(=O)NCC(=O)O)CC1	none (no result: eIF4E-4G inh, PERK inhibitor)
O=C1C=C(O)c2cccc3cccc1c23	PABP polyA inh 58, PABP1 MLLE inh 70, eIF4H FP inh 58 (no result: eIF4E-4G inh, PERK inhibitor)
CC(=O)NNC(=O)c1sc(=S)n2c1[nH]c(=O)c1sccc12	PABP polyA inh 18, eIF4H FP inh 54
Cc1c(NC(=S)Nc2cccc(Cl)c2)c(=O)n(-c2ccccc2)n1C	eIF4H FP inh active
CC(=O)c1ccc(NC(=O)C(C)OC(=O)COc2ccc(C#N)cc2)cc1 (stereo not drawn)	PABP polyA inh 120, eIF4H FP inh active
COc1ccccc1N1CCN(CC(=O)Nc2ccc3c(c2)OCCO3)CC1	none
Cc1ccc(S(=O)(=O)N/N=C/c2cccc([N+](=O)[O-])c2)cc1	none
CC(NC(=O)COc1ccc(/C=N/NS(=O)(=O)c2ccccc2)cc1)c1ccccc1 (stereo not drawn)	none
Cc1ccc(NC(=O)CC2SC(=O)N(c3ccccc3)C2=O)cc1 (stereo not drawn)	PABP1 MLLE inh 44.5
CC(C)Cn1c(S(=O)(=O)O)nc2ccccc21	PERK inhibitor 3.5
CCn1c(C)[n+](CC)c2ccc(C(=O)N(C)c3ccccc3)cc21	PABP polyA inh 62
COC(=O)N/N=C/c1ccc(OC(=O)/C=C/c2ccco2)cc1	PABP polyA inh 25, PERK inhibitor 2.9, eIF4H FP inh inconclusive
COc1cc(-c2nnc(SCc3cc(=O)oc4cc(O)c(O)cc34)o2)cc(OC)c1OC	PABP polyA inh 69, eIF4H FP inh 92
COc1ccccc1N1CCN(C(=O)C(C)CS(=O)(=O)c2ccc3c(c2)NC(=O)CS3)CC1 (stereo not drawn)	eIF4H FP inh 56 (no result: eIF4E-4G inh, PERK inhibitor)
CN(C)S(=O)(=O)c1ccc(N2CCCC2)c(C(=O)Nc2ccccc2F)c1	none (no result: eIF4E-4G inh, PABP polyA inh, PERK inhibitor, eIF4H FP inh)
COc1ccc(CNc2ccc(S(N)(=O)=O)cc2)cc1	PABP1 MLLE inh 57

Screening data deposited in PubChem by several laboratories.
